Data: PubChem BioAssay (Tox21)
Values joined by “and” are separate entries in the source; they are usually repeats but may differ in a detail not shown here. Equal entries are not always repeated. Records with an inconclusive call do not appear. Where a structure was tested more than once in an assay, its records may differ in their call. Active and inactive are the calls of the source. Unless noted, calls come from the whole dose curve; as a rule, active = well fitted curve in the direction sought with a large enough effect in the repeat runs; inconclusive = weak or mixed curves; inactive = no such curve, though single readings can be large; an effect the other way counts as inactive or inconclusive.

Legend:
[1] = Human pregnane X receptor (PXR) small molecule agonists, qHTS cell viability counter screen (AID 1346977); note: nearly all actives have a fitted effect of over 50% in size; note: potency is the fitted concentration of half-maximal effect
Method in brief: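 Viability counter screen: CellTiter-Fluor signal in PXR-Luc HepG2 cells, 24hr compound exposure, 37C, 5% CO2.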

[2] = Caspase-3/7 induction in HepG2 cells by small molecules, qHTS assay (AID 1346978); note: nearly all actives have a fitted effect of over 15% in size; note: potency is the fitted concentration of half-maximal effect
Method in brief: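 Wild-type HepG2 cells, 2,000/well, settled 5 hr at 37 C and 5% CO2, then compound-treated for 17 hr; caspase-3/7 activity read by luminescent Caspase-Glo 3/7 after 30 min at room temperature.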

[3] = Caspase-3/7 induction in CHO-K1 cells by small molecules, qHTS cell viability counter screen (AID 1346979); note: nearly all actives have a fitted effect of over 35% in size; note: potency is the fitted concentration of half-maximal effect
Method in brief: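 Viability readout by fluorescence (CellTiter-Fluor) on wild-type CHO-K1 cells exposed for 16hr at 37C and 5% CO2 to compounds delivered in DMSO; reagent incubated 1hr before reading.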

[4] = Caspase-3/7 induction in CHO-K1 cells by small molecules, qHTS assay (AID 1346980); note: nearly all actives have a fitted effect of over 15% in size; note: potency is the fitted concentration of half-maximal effect
Method in brief: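 Wild-type CHO-K1 cells exposed to compounds for 17hr at 37 C, 5% CO2. Caspase-3/7 activity then measured by Caspase-Glo 3/7 luminescence after 30min at room temperature.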

[5] = Caspase-3/7 induction in HepG2 cells by small molecules, qHTS cell viability counter screen (AID 1346981); note: nearly all actives have a fitted effect of over 30% in size; note: potency is the fitted concentration of half-maximal effect
Method in brief: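 Wild-type HepG2 cells (2,000/well) were allowed to settle for 5 hr at 37 C, 5% CO2, then dosed with compounds in DMSO by pin transfer. After 16 hr at 37 C, CellTiter-Fluor was added and fluorescence read 1 hr later.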

[6] = target: Nuclear receptor subfamily 1 group I member 2 (Homo sapiens) (UniProt O75469); test: Human pregnane X receptor (PXR) small molecule agonists, qHTS assay (AID 1346982); note: nearly all actives have a fitted effect of over 35% in size; note: potency is the fitted concentration of half-maximal effect
Method in brief: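 PXR-Luc HepG2 cells (CYP3A4 promoter-driven luciferase) were seeded in medium with 5% charcoal-stripped FBS, left 5 hr at 37 C, then exposed to compounds in DMSO for 24 hr. Luminescence was read after ONE-Glo addition.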

[7] = target: Thyrotropin-releasing hormone receptor (Homo sapiens) (UniProt P34981); test: qHTS assay to identify small molecule agonists of the thyrotropin-releasing hormone receptor (TRHR) signaling pathway (AID 1346891; calls by dose curve;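 note: HEK293 cells expressing TRHR with calcium dye readout; series mostly up to about 58 µM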)
Method in brief: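 Compounds were tested as agonists at 15 concentrations, in triplicate, on TRHR-Hek293 cells; calcium-sensitive dye fluorescence was recorded for 3 min following addition.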

[8] = target: Nuclear receptor subfamily 1 group I member 2 (Rattus norvegicus) (UniProt Q9R1A7); test: Rat pregnane X receptor (rPXR) activation by small molecules, qHTS assay (AID 1346983); details: rPXR luciferase reporter cells, One-Glo luminescence, 24 h; stronger effect = higher value; note: nearly all actives have a fitted effect of over 20% in size
Method in brief: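 Cell-based rPXR activation assay: rPXR cells, 2,000 per well, rested 5hr at 37 C, then exposed to compounds in DMSO for 24 hr at 37 C. Luciferase activity read by One-Glo luminescence after 30 min at room temperature.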

[9] = target: Nuclear receptor subfamily 1 group I member 2 (Homo sapiens) (UniProt O75469); test: CYP3A4 induction through human pregnane X receptor (PXR) by small molecules, qHTS assay (AID 1346984); note: nearly all actives have a fitted effect of over 40% in size
Method in brief: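 DPX-2 cells (HepG2 co-transfected with PXR and CYP3A4 promoter-luciferase) treated with compounds 24 h at 37C; luciferin-IPA CYP3A4 substrate 3uM final added for 3 h, then One-Glo; luminescence read. qHTS format.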

[10] = target: Nuclear receptor subfamily 1 group I member 2 (Homo sapiens) (UniProt O75469); test: Human pregnane X receptor (PXR) activation by small molecules, qHTS assay (AID 1346985); note: nearly all actives have a fitted effect of over 40% in size
Method in brief: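 DPX-2 cells (HepG2 co-transfected with a PXR response element and a CYP3A4-promoter luciferase construct) were seeded at 2,000 per well, rested 5 hr at 37C, then exposed to DMSO-dissolved compounds for 24 hr. Activation was read as luciferase luminescence.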
% is set by controls: 0 for no effect and ±100 for the full control effect.

Thyrotropin-releasing hormone receptor (Homo sapiens), sequence (P34981 whole entry, looked up): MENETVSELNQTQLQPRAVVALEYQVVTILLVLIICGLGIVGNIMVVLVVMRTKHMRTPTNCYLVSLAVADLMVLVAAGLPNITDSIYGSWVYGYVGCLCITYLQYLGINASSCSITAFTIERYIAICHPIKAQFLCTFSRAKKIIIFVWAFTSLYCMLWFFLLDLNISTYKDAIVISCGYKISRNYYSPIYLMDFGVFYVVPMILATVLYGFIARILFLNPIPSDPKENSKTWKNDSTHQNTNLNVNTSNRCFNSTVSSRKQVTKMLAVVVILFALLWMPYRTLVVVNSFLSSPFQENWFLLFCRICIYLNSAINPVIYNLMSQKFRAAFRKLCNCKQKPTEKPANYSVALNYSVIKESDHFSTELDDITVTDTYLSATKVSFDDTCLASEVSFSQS
Nuclear receptor subfamily 1 group I member 2 (Rattus norvegicus), sequence (Q9R1A7 whole entry, looked up): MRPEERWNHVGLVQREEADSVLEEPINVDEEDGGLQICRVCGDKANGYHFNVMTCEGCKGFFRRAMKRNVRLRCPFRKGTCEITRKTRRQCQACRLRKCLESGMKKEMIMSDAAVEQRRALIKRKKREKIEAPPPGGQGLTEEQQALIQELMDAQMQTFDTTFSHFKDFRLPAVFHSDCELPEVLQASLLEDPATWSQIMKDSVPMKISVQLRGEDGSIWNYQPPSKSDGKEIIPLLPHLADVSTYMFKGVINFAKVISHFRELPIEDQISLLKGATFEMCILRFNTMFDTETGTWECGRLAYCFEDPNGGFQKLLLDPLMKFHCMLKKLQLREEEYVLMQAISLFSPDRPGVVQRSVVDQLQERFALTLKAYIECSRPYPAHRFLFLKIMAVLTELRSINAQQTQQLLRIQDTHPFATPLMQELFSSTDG
Nuclear receptor subfamily 1 group I member 2 (Homo sapiens), sequence (O75469 whole entry, looked up): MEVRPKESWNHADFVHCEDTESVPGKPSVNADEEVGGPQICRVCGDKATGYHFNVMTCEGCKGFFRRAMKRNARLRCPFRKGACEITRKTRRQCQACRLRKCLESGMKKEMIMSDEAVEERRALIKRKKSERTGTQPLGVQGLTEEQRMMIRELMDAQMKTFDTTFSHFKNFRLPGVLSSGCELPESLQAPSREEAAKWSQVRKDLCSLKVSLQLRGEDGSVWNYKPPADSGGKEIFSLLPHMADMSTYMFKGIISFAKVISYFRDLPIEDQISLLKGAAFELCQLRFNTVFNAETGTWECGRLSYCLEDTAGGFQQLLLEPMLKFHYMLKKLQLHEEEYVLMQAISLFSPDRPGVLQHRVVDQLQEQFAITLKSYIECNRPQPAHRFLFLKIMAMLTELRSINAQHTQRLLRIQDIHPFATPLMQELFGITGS

Cc1c(COC(=O)[C@@H]2[C@H](/C=C(\Cl)C(F)(F)F)C2(C)C)cccc1-c1ccccc1
inactive: Potency [1] | Potency [2] | Potency [4] | Potency [5]
26.7 µM (active) and inactive: Potency [6]
active: Potency [3] 43.1 µM

c1cc(OCC2CO2)ccc1Cc1ccc(OCC2CO2)cc1 (stereo unspecified)
inactive: Potency [7] | Potency [2] | Potency [4] | Potency [5]
active: Potency [6] 68.9 µM and 61.1 µM

O=C(CCl)c1ccccc1
inactive: Potency [2] | Potency [4] | Potency [5]
active: Potency [3] 68.6 µM | Potency [6] 62 µM

COc1ccc(C(CN(C)C)C2(O)CCCCC2)cc1 (stereo unspecified)
inactive: Potency [2] | Potency [3] | Potency [4] | Potency [5] | Potency [6] | max activation [8] -0.342% | outcome [9] | outcome [10]

N[C@@H](Cc1ccc(N(CCCl)CCCl)cc1)C(=O)O
active: Potency [3] 29.4 µM and 26.6 µM | Potency [5] 26.2 µM
inactive: Potency [7] | Potency [4] | max activation [8] -1.77%

Oc1c(Cl)c(Cl)c(Cl)c(Cl)c1Cl
active: Potency [6] 59.9 µM and 54.5 µM
inactive: Potency [7] | Potency [2] | Potency [3] | Potency [4] | Potency [5]

Oc1cc(Cl)ccc1Oc1ccc(Cl)cc1Cl
inactive: max activation [8] -0.85%
64.4 µM (active) and inactive: Potency [2]
active: Potency [1] 31.4 µM and 29.8 µM | Potency [3] 28.8 µM and 26.6 µM | Potency [5] 44.3 µM
59.1 µM (active) and inactive: Potency [4]

CN(C)C(=O)Nc1ccc(Cl)cc1
inactive: Potency [2] | Potency [3] | Potency [4] | Potency [5] | Potency [6]

CCC(C)c1cc([N+](=O)[O-])cc([N+](=O)[O-])c1O (stereo unspecified)
inactive and 15.4 µM (active): Potency [3]
inactive and 17.2 µM (active): Potency [5]
inactive: Potency [2] | Potency [4]
inactive and 8.63 µM (active): Potency [1]
inactive and 27.3 µM (active): Potency [6]

N#CCCCl
inactive: Potency [1] | Potency [2] | Potency [3] | Potency [4] | Potency [6]

Cc1cccc(N)c1N
active: Potency [6] 26.4 µM and 54.5 µM
inactive: Potency [7] | Potency [2] | Potency [3] | Potency [4] | Potency [5]

CCC(=O)O[C@H]1CC[C@H]2[C@@H]3CCC4=CC(=O)CC[C@]4(C)[C@H]3CC[C@]12C
inactive: Potency [1] | Potency [2] | Potency [3] | Potency [4] | Potency [5] | Potency [6] | max activation [8] -2.06% | outcome [9] | outcome [10]

O=C(O)CC[N+](=O)[O-]
inactive: Potency [1] | Potency [2] | Potency [3] | Potency [4] | Potency [5] | Potency [6]

O=C(Nc1ccc(Br)cc1)c1cc(Br)cc(Br)c1O
active: Potency [3] 17.2 µM and 15.4 µM | Potency [6] 13.6 µM and 13.7 µM and 21.1 µM
inactive: Potency [7] | Potency [2] | Potency [4] | max activation [8] -12.3% | outcome [10]

CC(C)=CC1C(C(=O)OCc2coc(Cc3ccccc3)c2)C1(C)C (stereo unspecified)
inactive: Potency [2] | Potency [3] | Potency [4] | Potency [5]
active: Potency [6] 24.3 µM

Oc1ccc(-c2ccccc2)cc1
active: Potency [6] 60.3 µM and 54.5 µM
47.9 µM (active) and inactive: Potency [3]
inactive: Potency [7] | Potency [2] | Potency [4] | Potency [5]

C[C@]12CCC(=O)C[C@@H]1CC[C@@H]1[C@@H]2CC[C@]2(C)[C@@H](O)CC[C@@H]12
inactive: Potency [2] | Potency [4] | Potency [5] | max activation [8] -5.43%

CCCCCCCCC(=O)NCc1ccc(O)c(OC)c1
27.3 µM (active) and inactive: Potency [6]
inactive: Potency [2] | Potency [3] | Potency [4] | Potency [5]

CCCCCc1cc(O)cc(O)c1
active: Potency [5] 48.6 µM | Potency [6] 61.4 µM and 30.6 µM
inactive: Potency [7] | Potency [2] | Potency [4]

C=CCc1ccc2c(c1)OCO2
43.5 µM (active) and inactive: Potency [2]
61.4 µM (active) and inactive: Potency [6]
inactive: Potency [3] | Potency [4] | Potency [5]

NNC(N)=S
inactive: Potency [7] | Potency [2] | Potency [5]
active: Potency [3] 25.3 µM and 48.6 µM | Potency [6] 56.6 µM and 21.7 µM

CCOC(=O)C(C)OC(=O)c1cc(Oc2ccc(C(F)(F)F)cc2Cl)ccc1[N+](=O)[O-] (stereo unspecified)
inactive: Potency [7] | Potency [2] | Potency [4] | Potency [5]
active: Potency [6] 30.5 µM

c1nc[nH]n1
inactive: Potency [1] | Potency [2] | Potency [3] | Potency [4] | Potency [5] | Potency [6]

O=c1oc2ccccc2c(O)c1C(CC(O)c1ccc(-c2ccc(Br)cc2)cc1)c1ccccc1 (stereo unspecified)
inactive: Potency [7] | Potency [2] | Potency [3] | Potency [4] | Potency [5] | Potency [6] | max activation [8] -5.73% | outcome [9] | outcome [10]

O=C(NC(=O)c1c(F)cccc1F)Nc1ccc(Cl)cc1
2.44 µM (active) and inactive: Potency [6]
inactive: Potency [2] | Potency [3] | Potency [4] | Potency [5]

CC(C)c1ccc(CO)cc1
inactive: Potency [1] | Potency [2] | Potency [3] | Potency [4] | Potency [5] | Potency [6]

CCc1cccc(CC)c1N(COC)C(=O)CCl
inactive: Potency [7] | Potency [2] | Potency [4] | Potency [5]
active: Potency [3] 16.7 µM | Potency [6] 10.5 µM and 1.37 µM

C[C@]12CCC(=O)C(O)=C1CC[C@@H]1[C@@H]2CC[C@]2(C)C(=O)CC[C@@H]12
54.5 µM (active) and inactive: Potency [6]
inactive: Potency [2] | Potency [3] | Potency [4] | Potency [5] | max activation [8] -2.61% | outcome [9] | outcome [10]

C#C[C@]1(O)CC[C@H]2[C@@H]3CCC4=CC(=O)CC[C@]4(C)[C@H]3CC[C@@]21C
inactive: Potency [7] | Potency [2] | Potency [3] | Potency [4] | Potency [5] | max activation [8] 11.6%

CCCCOCCOP(=O)(OCCOCCCC)OCCOCCCC
active: Potency [6] 10.9 µM and 19.3 µM
inactive: Potency [1] | Potency [2] | Potency [4] | Potency [5]
